The values below come from PubChem BioAssay AID720504 (National Center for Advancing Translational Sciences (NCATS), 2013).

About 10,000 (2.8%) of roughly 360,000 compounds were called active. Another 4% or so got no clear call; they are omitted. The entries come from a sample that favours actives as a whole. Values without a mark were called inactive. Calls come from the whole dose curve; as a rule, active = well fitted inhibition curve with a large enough effect; inconclusive = small, poorly fitted or top-dose-only effect; inactive = flat fitted curve, though single readings scatter.
% is set by controls: 0 for no effect and ±100 for the full control effect; potency is the fitted concentration of half-maximal effect.

Serine/threonine-protein kinase PLK1 (Homo sapiens), sequence (P53350 whole entry, looked up, the tested form may be a part): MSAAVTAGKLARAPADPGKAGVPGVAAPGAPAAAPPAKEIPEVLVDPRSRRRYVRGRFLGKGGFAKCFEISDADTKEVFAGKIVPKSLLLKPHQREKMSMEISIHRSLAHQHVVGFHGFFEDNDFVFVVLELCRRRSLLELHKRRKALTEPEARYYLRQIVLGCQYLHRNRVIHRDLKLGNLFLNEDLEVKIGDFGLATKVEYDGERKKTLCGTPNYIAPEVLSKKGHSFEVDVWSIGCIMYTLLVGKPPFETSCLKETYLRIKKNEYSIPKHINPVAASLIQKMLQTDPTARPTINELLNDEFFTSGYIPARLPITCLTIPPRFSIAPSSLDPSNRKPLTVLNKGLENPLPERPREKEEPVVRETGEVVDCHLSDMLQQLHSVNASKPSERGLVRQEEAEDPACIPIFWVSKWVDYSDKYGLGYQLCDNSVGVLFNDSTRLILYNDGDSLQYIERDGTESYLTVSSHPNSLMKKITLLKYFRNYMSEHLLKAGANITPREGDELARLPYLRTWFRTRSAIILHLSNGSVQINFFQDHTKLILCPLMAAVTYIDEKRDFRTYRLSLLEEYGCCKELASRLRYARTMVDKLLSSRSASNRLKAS

This test concerns the target Serine/threonine-protein kinase PLK1 (Homo sapiens) (UniProt P53350). The experiment in a line: qHTS for Inhibitors of PLK1-PDB (polo-like kinase 1 - polo-box domain): Primary Screen. For max response, negative = inhibition: series mostly up to about 57 µM. Note: nearly all actives have a fitted effect of over 65% in size. Particulars: Plk1 PBD binding of FITC phosphopeptide, fluorescence polarization. In general terms: Quantitative high-throughput screening tests each substance at several concentrations.
Consider `COc1ccc(C(C(=O)Nc2c(C)cccc2C)N2CCN(c3ccc(C)cc3)CC2)cc1` (configuration not stated), for which the max response, negative = inhibition is -1.1%. For the compound `COc1ccc(CS(=O)/C(Cl)=C(/Cl)C(=O)Nc2ccc(OC)nc2)cc1` (configuration not stated), the Potency was 2.67 µM (active). With `COc1ccc(C(=O)NCC2CCCO2)cc1S(=O)(=O)NCc1ccc(Cl)cc1` (configuration not stated), the max response, negative = inhibition is -11.7%. The same measure, in the same setting: with `O=S1(=O)CCN(Cc2ccccc2)CC1` the figure was -2.26%. In the case of `CC1=C(C(=O)N2CCOCC2)CC(CC(=O)NCc2ccco2)C(=O)N1Cc1ccc(F)cc1` (configuration not stated), the max response, negative = inhibition is -9%. The same measure, in the same setting: as for `COc1cc(NC(=O)CSC(=S)N2CCCC2)c(OC)cc1Cl`, the figure is -15.5%.

Turning to `O=C1Nc2cc(C(=O)N3CCN(c4ccc(F)cc4)CC3)ccc2NC1CSCc1cccc(F)c1` (configuration not stated), the Potency is 29.9 µM (active).

With `CN=C1SC(CC(=O)Nc2ccc(C(=O)O)cc2)C(=O)N1C` (configuration not stated), the max response, negative = inhibition is -12.2%. Regarding `O=C(Nc1ccc(S(=O)(=O)Nc2ncccn2)cc1)C12CC3CC(CC(C3)C1)C2`, the max response, negative = inhibition was -7.71%. Same read-out and setting: with `CC(=O)Nc1cccc(-c2ccnc3c2CC(C)(C(=O)NCc2ccccc2)O3)c1` (configuration not stated) the figure was 0.623%. On the same count and under the same terms, as for `CCOC(=O)Nc1sc(C(=O)N(C)C)c(C)c1C(=O)OCC`, the figure is -6.39%; as for `CC(C)(C)S(=O)N1Cc2cc(C(=O)NCCCN3CCOCC3)nc(-c3cccc(-c4cc5ccccc5o4)c3)c2[C@H]1CCO` (some centres not stated), -5.28%; as for `COc1cccc(NC(=O)CN(C)C(=O)c2cc(Cl)nc3ccccc23)c1`, -14.4%. As to `CCOC(=O)c1c(N)sc(C(C)=O)c1C`, the Potency was 21.2 µM (active).

On to `CCOc1ccc2nc(NCCNC(=O)C(C)(C)C)c(C)cc2c1`, for which the Potency is 26.7 µM (active). `CC1(C(=O)Nc2ccc3c(c2)OCCO3)CCN1C(=O)Cc1cc(F)ccc1F` (configuration not stated): the max response, negative = inhibition is 2.25%. Consider `Cc1csc(NC(=O)c2ccc(-c3ccc(Cl)cc3Cl)o2)n1`, for which the max response, negative = inhibition is -15%. On the same count and under the same terms, with `COc1cc(C2/C(=C(\O)c3ccc4c(c3)CC(C)O4)C(=O)C(=O)N2Cc2ccco2)ccc1O` (configuration not stated) the figure was -6.21%. Still for that read-out and setting: as for `CCCCn1nnnc1C(c1cccc(OC)c1OC)N1CCN(C/C=C/c2ccccc2)CC1` (configuration not stated), the figure is -4.93%; as for `Nc1ccc(C(=O)Nc2ccccc2N)cc1`, -11.6%. Still for that read-out and setting: as for `CC1CC(NC(=S)N(C)C)CC(C)(C)C1` (configuration not stated), the figure is -1.25%; as for `CCNC(=O)C1(C)CCCN(C(=O)c2ccc3ccccc3n2)C1` (configuration not stated), -13.8%. Regarding `O=C1c2ccccc2-c2ccccc2NC1O` (configuration not stated), the max response, negative = inhibition is -5.82%. Turning to `CC(C)c1nc(SCC(=O)Nc2cccc(C(=O)O)c2)c2c3c(sc2n1)CCCC3`, the Potency is 42.3 µM (active).

For the compound `O=C(Nc1ccccc1-c1ccccc1)c1cccs1`, the Potency was 4.23 µM (active). `C/C(=N\Nc1cccc(C(=O)O)c1)c1ccc2c(c1)Nc1ccccc1S2`: the Potency is 26.7 µM (active). `Cc1nc2ccc(NC(=O)c3cccc(S(=O)(=O)N4CCOCC4)c3)cc2s1`: the max response, negative = inhibition is -2.09%.

Take `O=c1ccc2c(-c3ccccc3S(=O)(=O)O)c3ccc(O)c(O)c3oc-2c1O`: the Potency is 7.52 µM (active).

For `O=C(COc1ccccc1)Nc1ccc(F)cc1`, the max response, negative = inhibition is -17.9%.

Take `Cc1ccc(C(=O)N2CC(=O)Nc3ccc(F)cc3C2c2ccc(F)cc2)cc1` (configuration not stated): the max response, negative = inhibition is 1.6%.

As to `CCCNC(=O)c1cc(C2CCCN(C(=O)c3ccc4c(c3)CCO4)C2)on1` (configuration not stated), the max response, negative = inhibition was -6.48%.

As to `O=C(OCc1cn([C@H]2C[C@H](c3ccccc3)N(C(=O)c3cccs3)C[C@@H]2O)nn1)c1ccccc1`, the max response, negative = inhibition is -2.46%. Still for that read-out and setting: as for `CN1C[C@@H](CO)O[C@@H](n2cnc3c(N4CCN(CCO)CC4)ncnc32)C1`, the figure is 2.3%; as for `CC1(c2cccc(N)c2)OCCO1`, -12.9%. `O=C(C1CCCO1)N1CCN(C(=O)C23CC4CC(CC(C4)C2)C3)CC1` (configuration not stated): the max response, negative = inhibition was -0.452%.

`CCc1c(C)sc(NC(=O)c2cccs2)c1C(N)=O`: the Potency was 4.74 µM (active). On to `COc1ccc(NC(=O)C2=NNC(=O)CC2)cc1S(=O)(=O)N1CCCCC1`, for which the Potency was 16.8 µM (active). As for `CC(Sc1ccc(S(=O)(=O)N2CCN(C)CC2)cn1)C(=O)NC1CCCC(C)C1C` (configuration not stated), the max response, negative = inhibition is -3.15%. Still for that read-out and setting: as for `Cc1cccc(NC(=O)C(C)SCc2ccccc2)c1` (configuration not stated), the figure is -10.4%; as for `O=C(Oc1cccc(C(=S)N2CCOCC2)c1)c1cccc(Cl)c1`, -12.2%.

In the case of `CCOc1ccc(C2/C(=C(/O)c3ccc4c(c3)CC(C)O4)C(=O)C(=O)N2CCCn2ccnc2)cc1` (configuration not stated), the max response, negative = inhibition was -16.9%.

As for `COc1ccc(NC(=O)C2C3C=CC(C3)C2C(=O)NCc2ccccn2)c(OC)c1` (configuration not stated), the Potency is 26.7 µM (active). Consider `Cc1cc(C)c(NC(=O)CN2CCCCCC2)c(C)c1`, for which the max response, negative = inhibition was -2.23%.

Regarding `COc1ccc(CNC(=O)CN2C(=O)c3ccccc3S2(=O)=O)cc1`, the Potency was 26.7 µM (active).

Turning to `CN(C(=O)COC(=O)Cc1ccccc1[N+](=O)[O-])C1CCS(=O)(=O)C1` (configuration not stated), the max response, negative = inhibition was 1.07%. Consider `O=C(c1cc(-c2ccc(F)cc2)on1)N1CCN(c2ccc(F)cc2)CC1`, for which the Potency was 26.7 µM (active).

Turning to `CN(Cc1ccccc1F)c1cc2c(c3c1ccn3C)C1CCC2O1` (configuration not stated), the max response, negative = inhibition was -4.37%. The same measure, in the same setting: with `Cc1[nH]c2ccccc2c1C(=O)CN1CCCC(C)C1` (configuration not stated) the figure was -2.14%. The same measure, in the same setting: with `Cc1ccc2nc(SCc3nnc(-c4ccccc4[N+](=O)[O-])o3)c(C#N)cc2c1` the figure was -9%. The same measure, in the same setting: as for `CCN1C(=O)C(CC(=O)Nc2cc(C)ccc2C)SC1=Nc1ccc(S(N)(=O)=O)cc1` (configuration not stated), the figure is -2.89%. Turning to `Cc1ccc(-n2c(N)c(C(=O)N3CCOCC3)sc2=S)c(C)c1`, the Potency was 18.9 µM (active).

On to `Cc1cccc(C(=O)NC2CCN(CC(=O)Nc3cccc(Cl)c3)CC2)c1`, for which the max response, negative = inhibition was -8.54%.

With `Cc1cccc(NC(=S)N2CCC(c3nc4ccccc4s3)CC2)c1`, the max response, negative = inhibition was -1.09%. Still for that read-out and setting: as for `Cc1onc(C(=O)NN)c1C(=O)N1CCN(C(c2ccccc2)c2ccccc2)CC1`, the figure is 1.96%; as for `CCC(=O)N1Cc2cc(C(=O)NCc3cccc(F)c3)nc(-c3cccc(C4=CCCC4)c3)c2[C@H]1CCO`, -10.3%. In the case of `CCc1nnc(SCc2cccc(F)c2)nc1CC`, the max response, negative = inhibition was 1.21%. On the same count and under the same terms, with `Cn1cc(CNC(=O)c2ccc(OC3CCN(Cc4ccccn4)CC3)cc2)cn1` the figure was -5.74%; with `CC1(C(=O)NS(=O)(=O)c2ccccc2)CCN1C(=O)C/C=C/c1ccccc1` (configuration not stated), -21.1%; with `C=CCN1CCN(c2ccncc2S(=O)(=O)N2CCN(C)CC2)CC1`, -10.5%.

For the compound `CC(=O)N1CCN(C(=O)c2cc(-c3ccc(Cl)s3)nc3ccccc23)CC1`, the max response, negative = inhibition was 4.68%. On the same count and under the same terms, with `Nc1[nH]c(C(=O)c2ccccc2)c(-c2ccc(Br)cc2)c1C(=O)NC1CC1` the figure was -9.8%.

For the compound `C#Cc1ccc(NC(=O)C2(C)CCN2C(=O)Cc2ccc(-c3ccccc3)cc2)cc1` (configuration not stated), the max response, negative = inhibition was 7.1%. The same measure, in the same setting: with `CCC(=O)Nc1sc(C(=O)Nc2ccccc2)c(C)c1C(=O)OC` the figure was -13%; with `Cc1ccc(NC(=O)Nc2ccccc2)c(Br)c1`, -8.61%. Same read-out and setting: as for `CCCNC(=O)C[C@@H]1CC[C@@H]2[C@H](COC[C@H](O)CN2C(=O)c2cc(Cl)cc(Cl)c2)O1`, the figure is -0.764%.

In the case of `CC1=C(C(=O)N(C(C)C)C(C)C)CC(CC(=O)NCC2CCCCC2)C(=O)N1Cc1ccccc1` (configuration not stated), the max response, negative = inhibition is -4.13%. In the case of `Cc1sc2ncn(CC(=O)NCCCC(=O)N(C)Cc3ccccc3)c(=O)c2c1C`, the Potency is 26.7 µM (active). Turning to `CC(C)N1C(=O)c2ccccc2NC(=O)C1C(=O)NCc1cccs1` (configuration not stated), the max response, negative = inhibition was -1.29%.

In the case of `COc1ccc2[nH]cc(CCN3C(=O)c4ccc(C(=O)O)cc4C3=O)c2c1`, the max response, negative = inhibition was -13.3%. The same measure, in the same setting: as for `Cc1ccc(-c2nc3c(C)cc(Br)cn3c2Cc2ccccc2)cc1`, the figure is -13.2%; as for `CCOC(=O)c1c(NC(=O)C(C)Sc2c[nH]c3ccccc23)sc2c1CCC2` (configuration not stated), -20.8%. As for `NC(CSC(c1ccccc1)(c1ccccc1)c1ccc(-c2ccccc2)cc1)C(=O)O` (configuration not stated), the max response, negative = inhibition is -12.6%. In the case of `CC1=NN(c2ccc(Cl)c(C(=O)O)c2)C(=O)/C1=C/c1ccc(-c2ccccc2[N+](=O)[O-])o1`, the Potency is 0.844 µM (active). In the case of `Cc1nc(COc2cccc(Cl)c2)sc1C(=O)/C=C/N(C)C`, the max response, negative = inhibition was 6.79%. On to `CC1(C(=O)NS(=O)(=O)c2ccccc2Cl)CCN1C(=O)c1cccc(F)c1` (configuration not stated), for which the max response, negative = inhibition was -14.1%.

As to `Cc1ccccc1C(=O)Nc1ccccc1NC(=O)c1ccccc1C`, the max response, negative = inhibition is -16.3%. Consider `COc1ccc(C2C(C#N)=C(/N=C/N3CCOCC3)OC3=C2C(=O)CC(C)(C)C3)cc1OC` (configuration not stated), for which the max response, negative = inhibition was -6.22%. Take `O=S(=O)(NC1CCCCC1N1CCCCC1)c1ccc(Cl)cc1` (configuration not stated): the max response, negative = inhibition is 3.73%. For the compound `O=S(=O)(NC1CC1)c1ccc(Cl)cc1`, the max response, negative = inhibition is -11.6%. For `NC(=O)C1(C(N)=O)OC1c1ccc(Cl)cc1Cl` (configuration not stated), the Potency was 16.8 µM (active). As to `C#CCN(C[C@H]1[C@H](OC(=O)NC2CCCC2)[C@H](OC(=O)NC2CCCC2)C[C@H]2C(=O)N(c3ccccc3)C(=O)[C@@H]12)S(=O)(=O)c1ccc(C)cc1`, the max response, negative = inhibition is -0.644%. Take `CCCCNC(=O)OC1CC2CC1[C@H]1CCCCN1C2=O` (some centres not stated): the max response, negative = inhibition was -1.73%. As for `Cc1ccc(-c2nc3ccc(Cl)cn3c2Cc2ccccc2)cc1`, the max response, negative = inhibition was -1.46%. On to `COc1ccc(OCC(=O)NNC(=O)C2CCC2)cc1`, for which the max response, negative = inhibition is 3.29%. Still for that read-out and setting: as for `CCn1c(COc2c(C)cccc2C)nnc1SCc1nc2ccccc2c(=O)[nH]1`, the figure is -11.4%; as for `CCOC(=O)c1c(N)sc2c1CCCC2=O`, -6.68%; as for `CC1(Cc2ccccc2C#N)C(=O)Nc2ccc(-c3ccc4[nH]ccc4c3)cc21` (configuration not stated), 2.71%.
